Results: publication PMC5540273 (PLoS ONE, 2017)

Columns and labels:
Conditions in all cases: concentration: 1 μM,replicates: in singlicate; n = 1
[1] = tested on: T1, NIM1
T1 construct: gene MGC42105

[2] = tested on: NLK
[3] = tested on: T2, OSR1
T2 construct: gene OXSR1

[4] = tested on: PAK1
[5] = tested on: PAK2
[6] = tested on: PAK3
[7] = tested on: PAK4
[8] = tested on: PAK6
[9] = tested on: PAK7
[10] = tested on: T3, PCTK1
T3 construct: gene CDK16
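Also: KINOMEscan kinase panel screen.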

SMILES	%Inh [1]	%Inh [2]	%Inh [3]	%Inh [4]	%Inh [5]	%Inh [6]	%Inh [7]	%Inh [8]	%Inh [9]	%Inh [10]
O=C(NCC1CC1)c1ccc(-c2cc(C(=O)NC3CC3)ccc2F)cc1 [GW810445]	35%	10%	0%	0%	26%	12%	0%	0%	4%	0%
O=C(Nc1ccc(Oc2ccc3nc(NC(=O)C4CC4)cn3n2)c(F)c1)c1cccn(-c2ccccc2)c1=O	0%	0%	0%	0%	0%	0%	0%	0%	0%	0%
CCNCC(Cc1ccccc1)NC(=O)c1cc(Br)c(-c2ccnc3[nH]ccc23)s1.Cl.Cl (stereo not shown) [GSK1383280]	20%	0%	8%	26%	40%	62%	44%	60%	78%	0%
CCn1c(-c2nonc2N)nc2cncc(Br)c21 [SB-738004]	37%	22%	0%	0%	16%	1%	7%	15%	32%	0%
NC(=O)c1ccc(-c2cc3ncnc(SCC(=O)O)c3s2)cc1	0%	0%	0%	0%	0%	0%	0%	0%	0%	0%
c1ccc(Oc2ccc(Nc3ccnc4ccc(-c5ccccn5)cc34)cc2)cc1 [GW407034]	17%	13%	57%	20%	11%	0%	0%	0%	7%	8%
Cc1ccn2nc(-c3ccc(F)cc3)c(-c3ccncc3)c2c1.Cl [GW457859]	20%	79%	0%	0%	0%	0%	0%	0%	21%	0%
COC(=O)Nc1nc2cc(Oc3ccc(NC(=O)Nc4cc(C(F)(F)F)ccc4Cl)cc3)ccc2[nH]1.Cl [GW697465]	26%	2%	10%	36%	29%	25%	0%	0%	2%	0%
Cn1ccc2ncnc(Oc3ccc(NC(=O)Nc4cnn(C(C)(C)C)c4)c(Cl)c3)c21	0%	38%	6%	13%	34%	45%	5%	19%	0%	24%
COc1cccc(CNC(=O)NC2CCN(c3ccnc(Nc4cc(OC)c(OC)c(OC)c4)n3)C2)c1 (stereo not shown) [GSK1379765]	21%	0%	3%	0%	8%	11%	0%	0%	1%	3%
CCCC(=O)Nc1n[nH]c2ncccc12 [SB-601436]	0%	0%	0%	0%	17%	0%	0%	0%	0%	0%
O=C(Nc1n[nH]c2cc(-c3ccco3)ccc12)C1CC1 [SB-737447]	0%	4%	12%	0%	48%	0%	1%	0%	8%	36%
Cn1cc(-c2cccc3c(N)c(C(N)=O)nnc23)cn1	9%	20%	24%	0%	2%	44%	1%	13%	18%	6%
Cl.Nc1n[nH]c2cc(-c3ccccn3)ccc12 [GSK2189892]	0%	0%	11%	9%	2%	0%	0%	2%	16%	0%
C[C@@H]1CNc2c(sc3ccc4nc(-c5ccncc5)ccc4c23)C(=O)N1	0%	0%	9%	0%	5%	9%	24%	9%	0%	0%
O=C(NOCC1CC1)c1cc(Br)c(F)c(F)c1Nc1ccc(I)cc1Cl	25%	0%	0%	2%	12%	16%	0%	0%	0%	0%
